# ± gives the standard deviation of the averaged measurements.
# Tested on: CHON-002
# Assay: nucleolar normality score relative to DMSO (fraction of DMSO control); RPE1 is a non-cancer human cell line; higher = more normal nucleoli (less nucleolar stress)
# Protocol: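 Selected screen hits were validated in hTERT lines (BJ5TA, CHON-002, RPE1) and cancer lines (DLD1, HCT116). Cells were immunostained for nucleolin and UBF and the nucleolar normality score was measured per field of view, with 4 fields per drug. Scores are normalized to each cell line's own DMSO control. Dose and time are not stated for this panel.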
row,SMILES,nucleolar normality score
1,CC[C@@]1(O)C(=O)OCc2c1cc1n(c2=O)Cc2cc3ccccc3nc2-1 [Camptothecin],0.38 ± 0.047
